Several values for one entry are separate records, joined by “and”; a condition that tells them apart may be missing. Equal values may be shown once. In all, about 38,000 compounds went through this assay and about 1,200 (3.2%) showed an effect of 50% or more. The median lay at about -58%. Shown is part of a subset that was picked to be rich in strong results.
Test system: Plasmodium falciparum
Assay: Calibr Malaria Delayed Death Assay SOP
Format: functional, organism-based
Parameters: scale not given: in the data most compounds retested in dose-response had high values
Details: concentration 4.99e-06 (unit not given; other assays of the set use mol/L)

In the case of `Cc1ccc(CS(=O)(=O)NCc2ccco2)cc1`, the “Percent Effect” value is reported as -37.35%.
`O=C(O)c1cc(/C=C/c2ccccc2)ncn1` was tested, and the “Percent Effect” value was -169%.
`COc1ccc(C(=O)C2CCCN(Cc3cccc(F)c3)C2)c(OC)c1` (stereo not drawn) was tested, and the “Percent Effect” value was 22.79%.
For `N#Cc1ccc(N2CCC3(CCC(=O)N3Cc3ccncc3)CC2)nc1.O=C(O)C(F)(F)F.O=C(O)C(F)(F)F`, the “Percent Effect” value was -114.1%.
With `Cn1ccnc1SCCNC1CCN(c2nc3ccccc3s2)CC1` the “Percent Effect” value was 58.02%.
With `Cc1ccccc1C(=O)N1CCCn2cnc(CN3CCCC3=O)c2C1` the “Percent Effect” value was -111.5%.
With `O=C(O)C(F)(F)F.O=C(O)C(F)(F)F.c1cnc(N2CCCC3(CCN(CC4CC4)C3)C2)nc1` (stereo not drawn) the “Percent Effect” value was 59.09%.
In the case of `OC1(CN2CCCC2)CCCN(Cc2cnc(-c3ccccc3)nc2)C1` (stereo not drawn), the “Percent Effect” value is reported as 13.01%.
`O=C(CCc1nc2cc(Br)cnc2[nH]1)NCCCN1CCOCC1` was tested, and the “Percent Effect” value was -51.18%.
For `COc1ccc(CNC(C)c2ccccc2Cl)c(OC)c1OC.Cl` (stereo not drawn), the “Percent Effect” value was 74.88%.
With `CCn1cc(-c2n[nH]c(=O)n2-c2ccc3c(c2)OCO3)c(C)n1` the “Percent Effect” value was -101.4%.
In the case of `O=c1c(CN2CCCCCC2)coc(O)c1CN1CCOCC1`, the “Percent Effect” value is reported as -41.33%.
For `O=C(NC1CCNC1)C1(N2CCCCC2)Cc2ccccc2C1` (stereo not drawn), the “Percent Effect” value was 33.42%.
For `CCOc1ccc2[nH]c(=O)c(CN3CCN(S(N)(=O)=O)CC3)cc2c1`, the “Percent Effect” value was -148.7%.
For `CCC(CNC(=O)COC)Oc1cccc(F)c1` (stereo not drawn), the “Percent Effect” value was -58.01%.
`O=S(=O)(NCc1ccc(S(=O)(=O)N2CCCC2)s1)c1ccc(Cl)cc1` was tested, and the “Percent Effect” value was -58.72%.
With `Cc1ccc(CNCCC(O)(c2nccn2C)C(F)(F)F)o1` (stereo not drawn) the “Percent Effect” value was 72.37%.
`CC(=O)N1CCC(C(=O)NCCc2c[nH]c3cc(C)ccc23)CC1` was tested, and the “Percent Effect” value was -74.03%.
In the case of `c1cnn(CC2CN(Cc3nnc(C4CC4)o3)CCO2)c1` (stereo not drawn), the “Percent Effect” value is reported as -40.41%.
In the case of `Cn1ncc2c(=O)[nH]c(CN3CCCC3c3cccs3)nc21` (stereo not drawn), the “Percent Effect” value is reported as -14.29%.
With `Cc1noc(C)c1C(=O)N1CCSc2ccc(Cl)cc21` the “Percent Effect” value was -64.97%.
In the case of `CC1=C(CCN2CC[C@@H](N3CCC(O)CC3)[C@H](O)C2)C(C)(C)CCC1`, the “Percent Effect” value is reported as -51.59%.
For `Cc1nc2c(c(NCc3cc4ccccc4s3)n1)CCNCC2`, the “Percent Effect” value was 89.06%.
In the case of `CC(C)(C)[S+]([O-])CCNC(=O)c1ccc(Cl)c2cccnc12` (stereo not drawn), the “Percent Effect” value is reported as -47.19%.
For `Cl.Cl.O[C@@H]1C[C@@](CNCc2ccc(F)cc2)(COc2cccnc2)C[C@@H]1O`, the “Percent Effect” value was 40.62%.
With `Cc1ccc(CN2CC3(CCN(C(=O)Cc4ccc(Cl)cc4)C3)C2)o1` the “Percent Effect” value was -2.786%.
In the case of `O=C(O)C(F)(F)F.c1cnc(N2CCOC3(CCN(CC4CCOC4)CC3)C2)nc1` (stereo not drawn), the “Percent Effect” value is reported as -16.11%.
`CC(C)c1cc(C(=O)NC2CCN(CC(N)=O)CC2)nn1C(C)(C)C` was tested, and the “Percent Effect” value was -153%.
For `CC(C(=O)NC1CC1)S(=O)(=O)Cc1csc(-c2cccs2)n1` (stereo not drawn), the “Percent Effect” value was -95.03%.
With `N#Cc1cc(C#N)c(SCCC(=O)Nc2ccc(F)cc2)nc1N` the “Percent Effect” value was 10.11%.
With `CC(c1ccc(C(F)(F)F)cc1)N1CCN(CCS(C)(=O)=O)CC1` (stereo not drawn) the “Percent Effect” value was -72.63%.
In the case of `OCCN(CCO)Cc1ccc(Br)c2cccnc12`, the “Percent Effect” value is reported as -31.32%.
For `CC(C)c1ncc2c(n1)CN(CCCc1nc3ccccc3o1)CC2`, the “Percent Effect” value was 69.07%.
In the case of `O=C(CC1CCCC1)N1C[C@@H]2CCN(c3cccnc3)C[C@@H]2C1.O=C(O)C(F)(F)F`, the “Percent Effect” value is reported as -61.89%.
`Cc1ccc2c(c1)CCC21CCN(CCO)CC1` was tested, and the “Percent Effect” value was 15.58%.
`CN1CCOC(CNCc2cccc(OC(F)(F)F)c2)C1` (stereo not drawn) was tested, and the “Percent Effect” value was 1.205%.
In the case of `c1ccc(-n2nnnc2NCc2ccc3c(c2)OCO3)cc1`, the “Percent Effect” value is reported as -79.7%.
`CN(CC1(O)CCCN(Cc2cccc(F)c2F)C1=O)C1CCCCC1` (stereo not drawn) was tested, and the “Percent Effect” value was 63.45%.
In the case of `CCN1CCOC(CNCc2ccc(OC)c(F)c2)C1` (stereo not drawn), the “Percent Effect” value is reported as -53.15%.
For `I.c1cc2c(cc1C1(CNC3=NCCN3)CCCC1)OCCO2`, the “Percent Effect” value was 80.88%.
`N#Cc1cccc(S(=O)(=O)N2CC(CC(=O)O)c3ccccc32)c1` (stereo not drawn) was tested, and the “Percent Effect” value was -122.6%.
For `CC(=O)N1[C@H](CN(C)C)C[C@@H]2CN(C(=O)c3cccc(F)c3)CC[C@@H]21.O=C(O)C(F)(F)F`, the “Percent Effect” value was -121.5%.
With `Cc1nc(CNC2CCCN(c3cccnn3)C2)no1` (stereo not drawn) the “Percent Effect” value was -95.1%.
For `Cc1nccc(NCc2cncc3c2CCN(S(C)(=O)=O)C3)n1.Cl`, the “Percent Effect” value was -112.1%.
`Cn1cc(CNC(=O)C2CCCN(Cc3cccc(F)c3)C2)cn1` (stereo not drawn) was tested, and the “Percent Effect” value was -63.48%.
For `Fc1ccc(C2(NCc3ccccc3)CCOCC2)cc1`, the “Percent Effect” value was 62.64%.
With `CCC(=O)N1CCC2(CC1)CC(NC(=O)N(C)C)c1cc(C)ccc12` (stereo not drawn) the “Percent Effect” value was -96.24%.
In the case of `Cc1nc[nH]c1-c1nccn1CCN1CCCC1=O`, the “Percent Effect” value is reported as -100.3%.
In the case of `CN1CCC2(C=C(C(=O)N(C)C)c3ccccc32)CC1`, the “Percent Effect” value is reported as 59.58%.
`CCSc1nnc([C@@H](N)CC(C)C)o1.Cl` was tested, and the “Percent Effect” value was -105.7%.
For `NC(=O)CCN(CC(=O)NCc1ccccn1)c1ccc(F)cc1`, the “Percent Effect” value was -98.56%.
`NC(=O)C(NC1CCN(CC2CCCCC2)CC1)c1ccccc1` (stereo not drawn) was tested, and the “Percent Effect” value was -76.74%.
In the case of `COc1cccc(CN2CCC3(CCN(c4ncc(F)cn4)CC3)C2)c1.O=C(O)C(F)(F)F`, the “Percent Effect” value is reported as -47.02%.
In the case of `O=C(NC1CC2(CCN(CCO)CC2)Oc2ccccc21)c1csnn1` (stereo not drawn), the “Percent Effect” value is reported as -18.14%.
With `Cc1ccc2nc(CN3CCC(O)(CN4CCCC4)CC3)cc(O)c2c1` the “Percent Effect” value was -44.54%.
In the case of `Cc1ccc(C)c(S(=O)(=O)N2CCN(C)C3(CCC(=O)N(C)CC3)C2)c1` (stereo not drawn), the “Percent Effect” value is reported as -116.8%.
With `Cc1cc(N(C)CC2COc3ccccc3O2)nc(N)n1` (stereo not drawn) the “Percent Effect” value was 46.69%.
`CN(C)S(=O)(=O)N1CC[C@]2(O)CCN(Cc3cc(F)cc(F)c3)C[C@@H]2C1` was tested, and the “Percent Effect” value was -90.9%.
With `OC1(CNCc2cnc(N3CCOCC3)nc2)CCCCC1` the “Percent Effect” value was -76.92%.
For `CC(C(N)=O)N(C)Cc1ccccc1C(F)(F)F` (stereo not drawn), the “Percent Effect” value was -7.943%.
In the case of `Cc1noc(C)c1C(=O)NCC(c1ccsc1)N(C)C` (stereo not drawn), the “Percent Effect” value is reported as -8.165%.
With `Cc1ccc(C(=O)Cc2c(Cl)nc3n(C)c(=O)n(C)c(=O)n23)cc1` the “Percent Effect” value was -11.12%.
In the case of `Cc1cc(C)cc(N2CCN(C(=O)C3CN(C)C(=O)N3)CC2=O)c1` (stereo not drawn), the “Percent Effect” value is reported as -59%.
For `Clc1cccc2c3c([nH]c12)CCN(Cc1cc2n(n1)CCNC2)C3`, the “Percent Effect” value was 78.46%.
For `Cc1ncccc1CNCC1CCN(CC(O)c2ccccc2)CC1` (stereo not drawn), the “Percent Effect” value was 29.35%.
With `c1ccc(CCCn2ccnc2-c2cn(C3CCNCC3)nn2)nc1` the “Percent Effect” value (4.99 µM) was -23.72% and -17.15%.
For `CCS(=O)(=O)N1CCC2(CN(Cc3ccc(C)o3)C2)C1`, the “Percent Effect” value was -57.27%.
For `CCc1cc(=O)[nH]c(-c2ccc(NC(CO)CC(C)C)nc2)n1` (stereo not drawn), the “Percent Effect” value was -171.9%.

From ChEMBL document CHEMBL3988442, “University of Dundee, Small-Polar-MMV Screening Library” (2021)
